# Bioassay records from PubChem.
# Calb FLC – C. albicans growth inhibition with fluconazole, primary screen, CaCi-2 strain, Alamar Blue fluorescence; C. albicans CaCi-2 (fluconazole-resistant clinical isolate) + fluconazole, 48 h; growth inhibition, % (test concentration not listed); actives 0.57% (n = 300,000); AID 1979, 2009;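 active means growth inhibition above about 58% in most replicates, limit read from the data, passing the limit was not always enough; inconclusive means exactly half the replicates above a set limit; inactive means most replicates below a set limit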;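 further: all wells also contain fluconazole at 8 µg/ml as a sub-toxic cotreatment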
# Platelet DG rel – inhibitors of platelet dense granule secretion, primary screen, cell-based, MLPCN, human platelets; human platelet-rich plasma, SFLLRN dense granule ATP release, luminescence; inhibition, %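 (compounds screened at 7.5 µM in platelet-rich plasma)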; actives 0.22% (n = 300,000); AID 1663, 2009;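 active means mean replicate score, as percent of positive control, at or above 50; inconclusive means mean below 50 but at least one replicate at or above 50; inactive means mean and every replicate below 50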
# Yeast superoxide – reduction of superoxide in aged yeast, primary screen, HTS; S. cerevisiae aged cells, superoxide DHE fluorescence; hits give low values; superoxide response (% of plate mean), % at 10 µM; actives 0.18% (n = 330,000);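 active means superoxide response under a set limit, about three screen SD below normal, cut at about 65% in these data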;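 further: yeast aged for seven days with compound at 30 °C before DHE staining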
# SKKanGAS inh – S. pyogenes SKKanGAS growth inhibitors in kanamycin, primary screen, streptokinase expression inhibitor project, SKKanGAS strain, BacTiter-Glo luminescence; inhibition, % at 7.5 µM; 6 h; AID 1662, 2009; actives 1.3% (n = 300,000);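 active means mean replicate score, as percent of positive control median, at least 50; inconclusive means mean below 50 but one replicate at or above 50; inactive means mean and every replicate below 50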;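 further: strain carries kanamycin resistance gene driven by streptokinase promoter and grows in 40 µg/ml kanamycin; loss of luminescence reflects streptokinase promoter inhibition or plain growth inhibition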
# PolyA inh – polyadenylation inhibitors in yeast reporter cells, primary screen, luminescence, S. cerevisiae; actives 0.02% (n = 300,000); activity score, % at 12 µM; S. cerevisiae SKY197-pL101 polyadenylation reporter, beta-gal luminescence; efflux-impaired pdr1/pdr3 knockout yeast; score 100 = 6 SD above DMSO; AID 1875, 2009;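 active means lowest replicate activity score at least 50, where 100 means six control SD above control mean; inconclusive means lowest score under 50 but half or more replicates reach 50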;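 further: yeast exposed to compound for 9 h at 30 °C; higher score means more reporter readthrough which indicates perturbed polyadenylation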
# Hits are given with their value; . = inactive; ? = inconclusive; / = not tested or not shown. Shown are actives, neighbours in structure and some others; about 2% of the full set was active somewhere.
SMILES,Calb FLC,Platelet DG rel,Yeast superoxide,SKKanGAS inh,PolyA inh
O=C(NCCc1c[nH]c2ccccc12)C(=O)Nc1cc2c3c(c1)CC(=O)N3CCC2,.,.,.,.,.
Nc1ncnc(Sc2ccccc2)c1[N+](=O)[O-],.,.,.,.,.
Cc1cc(N/N=C/c2ccc(O)c(C)c2O)nc(-c2ccccc2O)n1,.,.,.,58,.
Cc1occc1-c1nnc(-c2cc([N+](=O)[O-])cc([N+](=O)[O-])c2)o1,.,.,.,.,.
Cc1nn(-c2ccccc2)c(Cl)c1C1C(C#N)=C(N)OC2=C1C(=O)CCC2 (stereo unspecified),.,.,.,87,.
COc1cccc(/C=N/Nc2ccc([N+](=O)[O-])cn2)c1O,97,.,.,104,.
COC(=O)c1ccc(CNC(=O)c2ccc(OC)c(S(=O)(=O)NC3CCCC3)c2)cc1,/,/,.,/,/
CC(=O)c1cccc(-n2nnnc2SCC(=O)N2CCCC2)c1,.,50.2,.,.,.
O=C(NCCC(=O)N1CCN(S(=O)(=O)c2ccccc2F)CC1)Nc1ccccc1,/,/,.,/,/
Cc1ccc(Cc2cnc(N3C(=N)SC(C)C3=O)s2)cc1 (stereo unspecified),82,.,.,90,.
CCCC1CC(C(=O)NC(C(C)Cl)C2OC(SC)C(O)C(O)C2O)N(C)C1 (stereo unspecified),/,.,.,106,.
O=C(Nc1nc(-c2ccccn2)cs1)c1cccc(-n2cnnn2)c1,.,.,.,53,.
COc1ccc(Cl)cc1NC(=O)C/C(C)=N/NC(=O)Cc1ccccc1,.,.,.,.,.
Cc1ccc(C(=O)Nc2ncc(Cc3ccccc3)s2)o1,.,.,.,.,.
O=C(COC(=O)c1ccc2ncsc2c1)Nc1ccccc1Cl,/,/,39.7,/,/
Oc1ccc(C[C@@H]2CNCCN2CCc2cc(C(F)(F)F)cc(C(F)(F)F)c2)cc1,.,.,.,.,.
N#Cc1ccc(Cl)cc1NC(=O)CSc1nc2nc(-c3cccs3)cc(C(F)(F)F)c2c(=O)[nH]1,.,.,.,55,.
Cc1ccc2cc(C3C(C#N)=C(N)Oc4c3ccc3cccnc43)c(=O)[nH]c2c1 (stereo unspecified),87,.,.,.,.
CCN1CCN(C(=O)N2CCOCC2)CC1,.,.,.,.,.
Cc1c(C)c2ccc(OCC(=O)N(C)C)c(C)c2oc1=O,.,.,.,.,.
CC(C)CNC(=O)c1ccccc1SCC(=O)NC12CC3CC(CC(C3)C1)C2,.,.,.,.,.
CC(C)(C)c1ccc(OCCCC(=O)NNC(=O)c2ccccc2O)cc1,81,.,.,.,.
Cn1c(O)c(/C=N/NC(=O)c2cc3ccccc3cc2O)c2ccccc21,82.6,.,.,103.7,.
CC(Oc1ccccc1)C(=O)NC1C(=O)N2C1SC(C)(C)C2C(=O)O (stereo unspecified),.,.,.,106,.
NC(=O)N/N=C/c1ccc([N+](=O)[O-])o1,/,/,.,/,/
SMILES,Calb FLC,Platelet DG rel,Yeast superoxide,SKKanGAS inh,PolyA inh
COc1ccc(OC[C@@H](O)CNC(=O)c2cccc3c2C(=O)c2ccc(Cl)cc2S3(=O)=O)cc1,/,/,.,/,/
O=C1CCCCC/C1=N/Nc1ccc(OCc2ccccc2)cc1,94.1,.,.,.,.
O=C1C(Nc2ccccc2)=C/C(=N/S(=O)(=O)c2cccs2)c2ccccc21,.,.,.,97,.
Cc1ccc(S(=O)(=O)NC(=O)COc2ccc(Cl)cc2Cl)cc1,.,.,.,.,.
COc1ccc(/C=C2\SC(=O)N(CC(=O)NNC(=O)c3ccccc3O)C2=O)cc1,.,.,.,.,.
COc1cccc(N2C(N)=NC(N)=NC2(C)C)c1,.,.,.,95,.
CN(C(=O)c1cc(S(=O)(=O)N2CCc3ccccc32)cn1C)C1CCCCC1,.,58,.,.,.
Cc1[nH]c2ccccc2c1C(C#N)(C#N)C1C(=O)c2ccccc2C1=O,.,.,.,65,.
CN(C(=O)COC(=O)C1COc2ccccc2O1)c1c(N)n(Cc2ccccc2)c(=O)[nH]c1=O (stereo unspecified),.,.,.,.,.
OCCNc1nc(Nc2cc(Cl)ccc2OC2CCCC2)nc(N2CCCC2)n1,.,.,.,68,.
CCOc1ccc(NC(=O)CCC(=O)N/N=C/c2ccc3c(c2)OCO3)cc1,111,.,.,.,.
C/C(=N\NC(=O)C1CCCC1)c1ccc(Cl)c(Cl)c1,112.3,/,.,/,/
CCCCCCCCOC(=O)C1=C(C)Nc2nnnn2C1c1cccs1 (stereo unspecified),.,.,.,107.5,.
CCC(=O)NC(C)c1cc(Cl)c2ccccc2c1O (stereo unspecified),/,/,.,/,/
Cc1ccc(-n2cc3c(-c4cccc(Br)c4)nnc(C)c3n2)cc1,.,.,.,64,.
COc1ccc(-c2cc3ccc(O)cc3oc2=O)cc1OC,.,71.5,.,.,.
COc1cnc(-c2ccccn2)nc1Oc1ccccc1Cl,.,.,.,71,.
Cc1nnsc1C(=O)N/N=C/c1ccccc1,.,.,.,.,.
Cc1ccccc1C(=O)Oc1ccc(Sc2ccc(O)cc2)cc1,.,.,.,96,.
COc1cccc(N=Nc2c(=O)[nH]n3c(C)cc(C)nc23)c1,.,.,.,.,.
CCc1nnc(NC(=O)c2ccc3ccccc3n2)s1,.,.,.,.,.
Cc1ccc(Sc2ncnc3onc(C)c23)cc1,.,/,.,.,.
CC1Oc2ccccc2C=C1/C=N/Nc1ccc(C(=O)O)cc1 (stereo unspecified),.,.,.,.,.
Cc1onc(-c2ccccc2)c1C(=O)NC(=S)NNC(=O)c1ccc(O)cc1O,.,.,.,80,.
CN(C)c1cc[n+](CC(=O)c2ccc(-c3ccccc3)cc2)cc1,112.3,.,.,.,.
O=C(NCc1ccccc1)C1c2ccccc2Oc2ccccc21,118,.,.,.,.
CCOc1ccc2c(c1)C(=NNC(=O)c1ccncc1)c1cc(OCC)ccc1-2,.,.,.,65,.
Cc1ccc(N=Nc2cc(C)ccc2N)cc1,.,70,.,.,.
